Data from PubChem BioAssay AID977606 (Broad Institute, 2014).
In all, about 1,500 compounds went through this assay and about 430 (29%) were called active. How the calls were made is not given here. Only a sample is shown. Entries that show only a call come without a potency. Potency and affinity values are given separately.

assay: glucose-independent GLuc insulin release activation – cell-based, INS-1E, Gaussia luciferase, luminescence, cherry-pick, counter-screen for glucose-dependent insulin secretion activators, dose response (AID 977606); details: INS-1E Gaussia luciferase insulin secretion, no glucose, 100% = twice neutral-control luminescence; series mostly up to 35 µM

Compound	outcome
COc1ccc(C(=O)C2CCCN(Cc3cccn3-c3nccs3)C2)cc1OC (stereo not drawn)	inactive
CN(C)C(=O)c1ccc(-c2ccc([C@@H]3[C@@H](CO)N4C(=O)CN(C(=O)C5CC5)C[C@@H]34)cc2)cc1	inactive
Cc1c(O)cnc2nn(-c3ccccc3)c(=N)n12	inactive
CCOC(=O)Cc1cc(=O)n2[nH]c(-c3ccc(C)cc3)cc2n1	inactive
CC(C)Oc1ccc(Br)cc1C(=O)N/N=C/c1c[nH]c2ccccc12	inactive
CN(C)c1ccc(/C=N/NC(=O)c2ccccc2Cl)cc1	inactive
CCNc1nc(Oc2ccc(C#N)cc2)cc(C(F)(F)F)n1	inactive
COc1ccc2oc(-c3ccncc3)cc(=O)c2c1	inactive
O=C(Nc1ccc(NC(=O)c2cccs2)cc1)c1ccc2c(c1)OCO2	inactive
O=C(Nc1ccc2oc(-c3cccnc3)nc2c1)c1ccc2c(c1)OCCO2	inactive
CCNc1nc(NCC)nc(N(C#N)C(C)C)n1	inactive
O=C(NC1CCCC1)c1ccc(Cl)c(S(=O)(=O)N2CCOCC2)c1	inactive
COc1ccc(C(=O)N2CCc3cc(OC)c(OC)cc3C2c2ccc(OC)c(OC)c2)cc1OC (stereo not drawn)	inactive
COc1ccc(C(=O)Nc2ccccc2C(=O)NCc2cccnc2)cc1OC	inactive
O=C(NCc1cccnc1)c1cccc(S(=O)(=O)NCc2ccccc2)c1	inactive
Clc1ccc(-c2cc(CN3CCOCC3)no2)cc1	inactive
Cc1cc(C)n(CC(=O)n2c3ccccc3c3ccccc32)n1	inactive
O=C(c1cccs1)N(Cc1ccc(Cl)cc1)C1CCS(=O)(=O)C1 (stereo not drawn)	inactive
COc1ccc(C(=O)OCC(=O)NC(=O)NC2CCCC2)cc1OC	inactive
O=C(O)c1ccc(-n2nnnc2SCc2ccccc2F)cc1	inactive
O=C(Nc1ccccc1)Nc1nnc(-c2cccs2)s1	inactive
O=C(c1ccco1)N(Cc1ccc(Cl)cc1)C1CCS(=O)(=O)C1 (stereo not drawn)	inactive
O=C(COc1ccccc1Cl)NNC(=O)c1ccc2nc[nH]c2c1	inactive

Compound	outcome
COc1ccccc1N(CC(=O)NCC1CCCO1)C(=O)CNS(=O)(=O)c1ccc(Cl)cc1 (stereo not drawn)	inactive
Cc1cc(C)cc(N(C(=O)C(F)(F)F)C(C(=O)NC2CCCCC2)c2cccs2)c1 (stereo not drawn)	inactive
O=C(NCc1ccccn1)c1ccccc1OCc1ccc(Cl)cc1Cl	inactive
COc1ccc2oc(=O)c(C(=O)NCc3ccccn3)cc2c1	inactive
CC1CCC(NC(=O)C2COc3ccccc3O2)CC1 (stereo not drawn)	inactive
C=CCc1ccc(OCCOc2ccc(/C=N/n3cnnc3)cc2OCC)c(OC)c1	inactive
CCCCOC(=O)c1cc(-c2ccc(/C=N/n3cnnc3)o2)ccc1Cl	inactive
N#Cc1c(-c2ccco2)cc(C2CC2)nc1N	inactive
COc1cc2c(cc1OC)C(Nc1ccccc1)=NC(C)(C)C2	inactive
O=C(NCC1(O)CCCCC1)C1CCC(=O)N(Cc2ccccc2F)C1 (stereo not drawn)	inactive
NC1=NC(=O)C(Cc2ccc(F)cc2)S1 (stereo not drawn)	inactive
COc1cc(OC)c(OC)cc1/C=N/n1c(C)nc2ccccc2c1=O	inactive
O=C1Nc2cnc(Cl)nc2Nc2ccccc21	inactive
COc1ccc(CN(C)C(=O)c2cc(-c3ccc(OC)c(OC)c3)nc3ccccc23)c(OC)c1	inactive
COc1ccc(-c2cc(C(=O)N(C)Cc3ccc(OC)c(OC)c3OC)c3ccccc3n2)cc1OC	inactive
COc1ccc(F)cc1C(=O)C1CCCN(C(=O)c2ccc(C(C)=O)s2)C1 (stereo not drawn)	inactive
Clc1ccc(OCCn2ccnc2)c(Cl)c1	inactive
C=CCOc1cccc(C(=O)N2CCC(CCC(=O)NC3CC3)CC2)c1	inactive
COc1ccc(CCNc2ccncn2)cc1OC	inactive
Cc1cc2cc(C#N)c(N3CCOCC3)nc2cc1Cl	inactive
CCN1CCN(CCCNC(=O)c2ccc3c(c2)N(Cc2ccccc2)CCS3)CC1	inactive
Nc1[nH]c(C(=O)c2ccccc2)c(-c2c(F)cccc2F)c1C(=O)c1ccc(Cl)c(Cl)c1	inactive
Cc1cn(CC(C)C)c(=O)n(-c2ccccc2)c1=O	inactive

Compound	outcome
COc1ccc(CC(=O)OCC(=O)N2CCc3ccccc32)cc1OC	inactive
COc1cc2c(cc1OC)CN(C(=O)Cc1ccccc1)CC2	inactive
CC/C(O)=C1\C(=O)CC(C)(C)CC1=Nc1ccccc1C	inactive
CC(C)(C)c1ccc(C#C[C@@H]2C=C[C@H]3OC(=O)CC/C=C/CCC(=O)OC[C@H]3O2)cc1	inactive
CC1CCc2nc(N)c(C#N)c(-c3ccncc3)c2C1 (stereo not drawn)	inactive
Cc1c(C=O)c2ccccn2c1C(=O)c1ccc(F)cc1	inactive
COc1ccccc1Nc1c2c(nc3ccc(N)cc13)CCCC2	inactive
CN(C)c1ccc(CC(=O)N2CCCCC2c2cc(C(=O)Nc3ccccc3Cl)no2)cc1 (stereo not drawn)	inactive
O=C(O)CNS(=O)(=O)c1ccc2c(c1)Cc1cc(S(=O)(=O)NCC(=O)O)ccc1-2	inactive
CCc1cc2c(COC(=O)c3cccc(S(C)(=O)=O)c3)cc(=O)oc2cc1O	inactive
CCN(CC)C(=O)Cn1cc(C(=O)C(=O)N2CCN(Cc3ccccc3)CC2)c2ccccc21	inactive
Cc1ccc(-c2nc3c(=O)n(C)c4ccccc4c3o2)cc1	inactive
O=C(CC(c1ccccc1)c1ccco1)N1CCOCC1 (stereo not drawn)	inactive
CC(C)CCC(O)(CCC(C)C)C(=O)NN1CCCCC1	inactive
COc1ccc(C2=NN(c3ccc(C(=O)O)cc3)C(c3ccc(OC)c(OC)c3)C2)cc1 (stereo not drawn)	inactive
CCOc1cc(C2C3=C(CC(C)(C)CC3=O)Nc3n[nH]c(C)c32)ccc1O (stereo not drawn)	inactive
CC(C)CCN1C(=O)CSCC1(C)C(=O)NC(C)C (stereo not drawn)	inactive
CCCc1nnc2c(N(C)S(=O)(=O)c3ccc(C)cc3)nc3ccccc3n12	inactive
Cc1cc(=O)[nH]c2c1c(C)nn2C1CCCC1	inactive
N#Cc1sc2nc(C3CC3)cc(-c3ccccc3)c2c1N	inactive
COc1cc2c(cc1OC)C1=C(C#N)CCC(=NC(=O)c3ccco3)N1CC2	inactive
O=C(CN1C(=O)CCC1=O)Nc1cccc2c1C(=O)NC2=O	inactive
Cc1cc(-c2ccc(Br)cc2)n2nc(C)cc2n1	inactive

Compound	outcome
CSc1ncccc1C(=O)NCCc1ccccc1F	inactive
CCSc1nnc2ccc(-c3ccc(C)cc3)nn12	inactive
CSc1ccc2nnc(-c3cccc(F)c3)n2n1	inactive
O=C(CCCC(=O)c1ccccc1)NCc1ccccc1	inactive
O=C(CCc1nc2ccccc2c(=O)[nH]1)NNC(=O)c1cccc(Cl)c1	inactive
CCCn1c(=O)c(C(=O)NCc2ccccc2)c(O)c2ccccc21	inactive
CCOc1ccc(CCNC(=O)COC(=O)c2nccnc2N)cc1OCC	inactive
COc1ccccc1C(C)NS(=O)(=O)c1ccc(Cl)nc1 (stereo not drawn)	inactive
CN(C)CCCN(C(=O)CCOc1ccccc1)c1nc2ccc(F)cc2s1	inactive
COc1ccc(S(=O)(=O)N2CCC(C(=O)NCc3ccccn3)CC2)cc1OC	inactive
COc1cc2c(cc1OC)CN(C(=O)CNS(=O)(=O)c1ccc(C)c(C)c1)CC2	inactive
Cc1ccc(-c2[nH]nc3c2C(c2cccnc2)C(C#N)=C(N)O3)cc1 (stereo not drawn)	inactive
CC(=O)c1c(O)c2cccc3c2n(c1=O)CCC3	inactive
Cc1cccnc1NC(=O)c1ccc(S(=O)(=O)N2CCCCC2)cc1	inactive
O=C(NCCC1CCCCN1S(=O)(=O)c1ccc(F)cc1)C(=O)NCc1cccnc1 (stereo not drawn)	inactive
CCOc1ccc(NC(=O)[C@@H](NC(=O)OCc2ccccc2)[C@@H](C)CC)cc1	inactive
CCOc1cc(OCC)cc(C(=O)Nc2cccnc2)c1	inactive
Cc1ccc2c(=O)cc(C(=O)NC3CCS(=O)(=O)C3)oc2c1C (stereo not drawn)	inactive
CCOC(=O)N1CCN(C(=O)COc2ccccc2OC)CC1	inactive
CN1CCCCCC1C(=O)N1CCC(N2CCC(C(=O)N3CCOCC3)CC2)CC1 (stereo not drawn)	inactive
C/C(=N/NC(=O)c1ccc(Br)s1)c1ccncc1	inactive
Cc1ccc(C(=O)Nc2cccc(C(=O)N/N=C/c3ccc(F)cc3)c2)cc1	inactive
O=C(Nc1ncn[nH]1)c1ccc(Cl)c(Cl)c1	inactive

Compound	outcome
C/C(=N/NC(=O)c1ccc(Br)o1)c1ccncc1	inactive
COc1ccc(CC(=O)N2CCc3cc(OC)c(OC)cc3C2)cc1	inactive
COc1cccc(-n2c(=O)c3ccccc3n(CC(=O)NCC3CCCO3)c2=O)c1 (stereo not drawn)	inactive
O=S(=O)(c1ccc(-c2csc(Nc3ccc(Br)cc3)n2)cc1)N1CCCC1	inactive
O=c1[nH]nc(-c2ccc(F)cc2)cc1Cc1cccs1	inactive
CCCCNC(=O)c1ccccc1NC(=O)C1=C(C)OCCS1	inactive
CCOCC(=O)Nc1c(C(=O)OCC)oc2ccccc12	inactive
COc1ccc(CNC(=O)CN2C(=O)NC3(CCCCCC3)C2=O)cc1	inactive
CCCCNC(=O)C1(C)CCN1C(=O)Cc1cccc2ccccc12 (stereo not drawn)	inactive
CCOC(=O)C1=C(COC(=O)c2cccs2)NC(=O)NC1C (stereo not drawn)	inactive
CCOc1ccc(CCNC(=O)COC(=O)c2cccc(N(C)C)c2)cc1OCC	inactive
O=S(=O)(NCc1ccccc1)c1ccc(-n2cccn2)cc1	inactive
CCCCc1nc(N)c(C#N)c(-c2ccco2)c1CCC	inactive
CC(C)n1cc(/C(N)=N/O)c(=O)n(Cc2ccccc2)c1=O	inactive
CCCc1nc(N)sc1C(=O)OCC	inactive
Cc1nc2ccccc2c2nc(NC(=O)C(F)(F)F)nn12	inactive
COC(=O)C[C@@H]1C=C[C@H](NC(=O)Cc2ccccn2)[C@@H](CO)O1	inactive
CCCc1cc(=O)oc2cc(C)cc(OCC(=O)Nc3ccc(S(N)(=O)=O)cc3)c12	inactive
CCCOC(=O)Nc1ccc(S(=O)(=O)Nc2ncccn2)cc1	inactive
Cc1[nH]n(-c2ccc(Br)cc2)c(=O)c1/C=N/NC(=O)c1ccccc1	inactive
Cn1cc(Br)c(C(=O)NNC(=O)c2ccccc2)n1	inactive
